# Screens from PubChem BioAssay.
# WRN inhibitor – blocks human WRN helicase; Q14191; WRN helicase unwinding, fluorescent forked duplex, kinetic; Potency, µM (top dose mostly 114 µM), actives largely listed as inhibitors; 360,000 compounds, 0.46% hits; also: nearly all actives have a fitted effect of over 55% in size
#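 Fluorescence dequenching readout, ex 525 nm/em 598 nm, kinetic mode: forked duplex DNA (100 nM final) with adjacent fluorophore and quencher unwound by WRN (20 nM final) with 2 mM ATP. Compound preincubation 15 min, room temperature.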
# POLI inh – DNA polymerase iota (human) inhibition; 390,000 compounds, 1% hits; Potency, µM (series often up to 115 µM), most hits filed as inhibitors; Q9UNA4; Pol iota fluorescent replication assay, 10 min
#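 Fluorescent replication assay read twice, at 0 min and 10 min after adding 50 nM (final) substrate. Enzyme (10 nM) and compounds were first incubated 15 min at room temperature; enzyme-free buffer wells were negative controls.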
# Pol eta inh – DNA polymerase eta (human) inhibition. 390,000 compounds, 1.2% hits. recombinant Pol eta, fluorescent DNA replication assay. Potency, µM (top dose mostly 114 µM), actives largely listed as inhibitors
#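 Pol eta (10 nM) was preincubated with compounds for 15 min at room temperature, after which fluorescent replication substrate (50 nM final) was added to start the reaction. Fluorescence was read kinetically at 0 and 10 min.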
# Pol beta inh – blocks human DNA polymerase beta activity. Pol beta primer extension/strand displacement, fluorescence kinetic. P06746. Potency, µM (highest dose often 114 µM), hits mostly inhibitors. AID 485314. 340,000 compounds, 1.3% hits
#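 Enzyme-only controls used 10 nM Pol beta; buffer lacking enzyme served as negative control. Compound preincubated 15 min, then 50 nM substrate added; 0 and 10 min reads at room temperature.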
# PI5P4Ka inh – PI5P4K alpha (human) kinase inhibition | PI5P4Kalpha enzyme, ADP-Glo luminescence, 60 min; stronger effect = lower value | max response, % | 330,000 compounds, 1.2% hits; active = max response of -50% or lower; inconclusive = between -30% and -50%; inactive = -30% or higher; also: value at the top dose of about 77 µM
#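 Human PI5P4Kalpha with substrate in 0.038 M HEPES pH 7.4, 0.28 mM EGTA, 0.1% CHAPS, 5% DMSO; reaction started with 5 microM ATP (final), 60 min at room temperature. ADP formed read by ADP-Glo luminescence.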
# POLK inh – inhibitors of human DNA polymerase kappa. purified Pol kappa, fluorescent DNA synthesis assay, 10 min. 400,000 compounds, 0.53% hits. Potency, µM (highest dose often 107 µM), most hits filed as inhibitors. AID 588579
# Target sequence (Q9UBT6 whole entry, looked up): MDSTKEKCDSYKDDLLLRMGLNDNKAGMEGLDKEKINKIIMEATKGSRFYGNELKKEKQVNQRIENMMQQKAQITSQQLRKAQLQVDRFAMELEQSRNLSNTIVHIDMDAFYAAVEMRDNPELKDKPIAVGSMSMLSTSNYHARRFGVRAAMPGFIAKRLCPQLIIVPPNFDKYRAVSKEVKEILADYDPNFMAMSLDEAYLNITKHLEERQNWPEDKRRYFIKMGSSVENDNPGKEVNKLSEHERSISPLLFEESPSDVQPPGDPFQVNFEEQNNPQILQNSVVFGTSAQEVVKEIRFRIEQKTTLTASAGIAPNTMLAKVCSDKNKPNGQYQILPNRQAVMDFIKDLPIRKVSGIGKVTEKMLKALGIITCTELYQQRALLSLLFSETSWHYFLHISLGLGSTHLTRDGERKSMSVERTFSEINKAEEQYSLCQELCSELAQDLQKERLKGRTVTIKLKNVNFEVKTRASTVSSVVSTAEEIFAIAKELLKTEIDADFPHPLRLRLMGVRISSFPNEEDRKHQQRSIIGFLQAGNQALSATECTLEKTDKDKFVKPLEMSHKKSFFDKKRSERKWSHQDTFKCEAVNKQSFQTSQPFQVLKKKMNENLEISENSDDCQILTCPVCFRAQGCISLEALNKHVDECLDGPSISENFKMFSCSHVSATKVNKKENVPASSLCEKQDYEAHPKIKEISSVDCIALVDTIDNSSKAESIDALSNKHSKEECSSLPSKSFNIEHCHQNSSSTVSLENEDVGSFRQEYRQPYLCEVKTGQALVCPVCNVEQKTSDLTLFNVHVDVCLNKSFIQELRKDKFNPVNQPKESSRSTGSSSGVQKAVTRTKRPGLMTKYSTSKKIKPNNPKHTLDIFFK
#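 Fluorescent qHTS in 1536-well format: enzyme (10 nM) and compound sat 15 min at room temperature before 50 nM substrate (final) was added. Signal taken at 0 and 10 min; no-enzyme buffer wells were negative controls.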
# Numbers stand for hits; 0 = inactive; ? = inconclusive; - = no result shown; ! = not confirmed by another sample; [ ] = dose if it differs, or a comment. Compounds with a hit are over-represented: about 2.8% of the library has one in this group of screens. Unless noted, calls follow the shape of the dose curve; as a rule, active = well fitted curve in the direction sought with a large enough effect; inconclusive = small, poorly fitted or top-dose-only effect, or another doubt; inactive = no such curve, though single readings can be large; an effect the other way counts as inactive or inconclusive.
SMILES,WRN inhibitor,POLI inh,Pol eta inh,Pol beta inh,PI5P4Ka inh,POLK inh
COc1ccc(Cl)cc1NC(=O)CN(c1cc(C)cc(C)c1)S(=O)(=O)c1c(C)n[nH]c1C,-,79µM,?,0,-,?
O=C(Nc1ccccc1F)c1ccc(CSc2ccccc2)o1,0,0,0,0,0,0
NCCC[C@H](N)CC(=O)N[C@H]1CNC(=O)[C@@H]([C@@H]2C[C@H](O)N=C(N)N2)NC(=O)/C(=C/NC(N)=O)NC(=O)[C@@H](CO)NC(=O)[C@@H](CO)NC1=O,-,-,-,-,-,0[12 µM]
COc1ccc2ccccc2c1C(=O)/C=C\c1ccoc1,0,?,?,45µM,-53,0
O=C(c1ccc(Cl)cc1)c1c[nH]c(C(=O)C(Cl)(Cl)Cl)c1,0,0,20µM,0,0,0
CCOCCc1c(O)nc(SCC(=O)N2CCOCC2)[nH]c1=O,0,0,0,0,0,0
Cc1ccc(C2=NN(C(=O)CCCC(=O)O)C(c3ccco3)C2)cc1 (stereo unspecified),0,0,0,89µM,0,0
COc1ccc(CNC(=O)COC(=O)c2ccc(OCc3c(C)noc3C)cc2)cc1OC,0,0,0,79µM,0,0
COc1cc(NCCCCCCN)c2ncccc2c1OC,50.1µM,11.2µM,44.7µM,-,?,0
COc1cccc(C2C(C(=O)c3cc4ccccc4o3)=C(O)C(=O)N2c2cc(C)on2)c1 (stereo unspecified),0,0,0,0,0,0
O=c1c2ccc([N+](=O)[O-])cc2ncn1CCOc1ccccc1,0[11.6 µM],89µM,0,0,0,?
Cc1ccccc1-c1cc2nc(NCCN3CCCC3)n(C)c(=O)c2s1,0,-,-,-,0,-
Cc1oc2c(O)c(O)ccc2c(=O)c1-c1ccccc1,0,?,0,?,0,?
Cc1ccc(CNC(=O)CCc2c(C)nc3c4c(C)cc(C)nc4nn3c2C)cc1,-,0,0,0,-,0
CCN(C(=O)CCS(=O)(=O)c1cc2[nH]c(=O)c(=O)[nH]c2cc1C)c1ccccc1,-,0,0,0,-,0
O=C(NCc1ccco1)c1cc2c(s1)CCCCC2,0,?,0,28.2µM,-,0
CSc1nsc(/C=C/Nc2ccc(F)cc2F)c1C#N,0,0,0,0,0,0
COc1cc(CC(=O)OCC(=O)Nc2cc([N+](=O)[O-])ccc2Cl)cc(OC)c1OC,0,0,0,0,0,0
O=c1cc(-c2ccccc2)[nH]n1-c1ccccc1,0,?,0,-,0,0
CCCn1c(SCc2ccon2)nc2ccccc2c1=O,0,0,0,0,0,0
CCOc1ccc2nc(NC(=O)CN3CCC(n4nnc5cc(F)ccc54)CC3)sc2c1,0,0,0,0,0,0
O=C(c1cnn(-c2cccc(F)c2)c1-n1cccc1)N1CCN(c2ccccc2F)CC1,-,0,0,0,-,0
O=C1C=CC(=Nc2cccc3c2C(=O)c2ccccc2-3)O1,0,0,0,-,0,0
CC(=O)c1ccc(NC(=O)c2cnn3c2NC(=C2CC2)C=C3C(F)F)cc1,-,0,-,-,-,0
CC1=NN2C(=N)/C(=C\c3cc(C)n(-c4cccc(C)c4)c3C)C(=O)N=C2S1,0,0,0,0,0,0
SMILES,WRN inhibitor,POLI inh,Pol eta inh,Pol beta inh,PI5P4Ka inh,POLK inh
CCOC(=O)C1=C(C)N=c2s/c(=C/c3cccc([N+](=O)[O-])c3O)c(=O)n2C1c1ccccc1 (stereo unspecified),?,?,0,?,-55,0
CCCCn1c(N)c(-c2nc3ccccc3s2)c2c([N+](=O)[O-])nn(C)c(=O)c21,0,0,0,0,-,0
CCCS(=O)(=O)N1CCN(Cc2ccccc2OCC)CC1,0,0,0,89µM,0,0
Cc1ccc(-n2ncc3c(=O)[nH]c(SCC(=O)NCC4CCCO4)nc32)cc1 (stereo unspecified),0,0,0,-,0,0
CC1C/C(=C/c2ccco2)C(=O)/C(=C/c2ccco2)C1 (stereo unspecified),-,-,-,3.55µM,-,-
O=C(O)CSc1nnc(SCc2cccc3ccccc23)s1,0,0,0,89.1µM,-,0
Nc1[nH]c(=S)[nH]c(=O)c1N=O,-,0,-,-,-,0
CCOC(=O)C1=C(C)N=c2s/c(=C\c3ccc(C(=O)O)cc3)c(=O)n2C1c1ccc(OC)cc1OC (stereo unspecified),0,0,0,-,0,0
Cc1ccc(-c2csc(/C(C#N)=C(\O)CN3CCN(C(=O)c4ccco4)CC3)n2)cc1,?,?,22.4µM,0,?,0
